Source: PubChem BioAssay
A selection: hits, their analogues and other compounds. The true share with any hit is near 2.1%.
aSyn yeast inh: alpha-synuclein toxicity inhibition in yeast | Yeast expressing alpha-synuclein, growth rescue, BacTiter-Glo, 24 h | hit rate 0.14% among 370,000 | Potency, µM (series often up to 46.1 µM), for inactives: at the top dose growth rescue (activation), most hits filed as activators; note: % of control where 0% means no effect; nearly all actives have a fitted effect of over 65% in size
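Galactose-induced alpha-syn yeast (OD600=0.02, raffinose-pregrown) + pinned cpd, 24 hr, 30 deg C; growth by BacTiter-Glo luminescence. Growth restoration scores as activation.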
FUS suppressor: suppressors of FUS proteinopathy in yeast; hit rate 0.24% among 390,000; Potency, µM (series often up to 76.6 µM), most hits filed as activators; S. cerevisiae FUS-expressing, growth rescue, OD600, 24 h;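 note: plate controls were DMSO vehicle for no effect and reference control for full effect; nearly all actives have a fitted effect of over 55% in size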
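Toxicity suppression screen in FUS-yeast. Cells induced with 2% galactose, starting OD 0.005, treated 24hr at 30C with compounds at multiple final concentrations; growth by OD600.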
Abeta rescue: compounds reversing amyloid beta toxicity in yeast. yeast expressing A-beta42, growth rescue, OD600, 48 h; response scale: 0% DMSO, 100% iron-clioquinol control. Potency, µM (titrated, usually from 46.1 µM), most hits filed as activators. hit rate 0.063% among 410,000. AID 1347071; note: nearly all actives have a fitted effect of over 55% in size
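Yeast growth medium received pinned compounds, then yeast cells expressing toxic A-beta were added; plates incubated at 30 C for 48 hr. Growth read as absorbance at 600 nm, normalized to DMSO and equimolar FeCl3 plus clioquinol controls.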
TDP-43 yeast inh: inhibitors of TDP-43 toxicity in yeast. TDP-43 expressing yeast growth rescue, BacTiter-Glo, 24 h. Potency, µM (titrated, usually from 46.1 µM), without a hit: at the highest dose growth rescue (activation), most hits filed as activators. hit rate 1.8% among 410,000. AID 652104; note: % of control where 0% means no effect; nearly all actives have a fitted effect of over 50% in size
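Yeast cells expressing TDP-43 under galactose induction are exposed to compounds for 24 hr at 30 deg C. BacTiter-Glo luminescence measures growth, so protective compounds score as activators.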
Active calls of the source: *; i = inactive; ? = inconclusive; / = no result given; [ ] = remark or other dose. Calls come from the whole dose curve; as a rule, active = well fitted curve in the direction sought with a large enough effect; inconclusive = small, poorly fitted or top-dose-only effect, or another doubt; inactive = no such curve, though single readings can be large; an effect the other way counts as inactive or inconclusive. Potency is the fitted concentration of half-maximal effect.

SMILES	aSyn yeast inh	FUS suppressor	Abeta rescue	TDP-43 yeast inh
CC(=O)CCc1ccc(Oc2nc(-c3cccnc3)nc3ccccc23)cc1	9%	i	i	14µM*
Cc1cc(OCc2cc(C(=O)N(C)Cc3nonc3C)no2)cc(C)c1Cl	17%	i	14µM*	?
COCCCN1C(=O)[C@H](CC(=O)NCc2ccc(C)o2)[C@]2(C(=O)OC)CCCCC=C12	/	i	/	/
Cc1ccc(C(=O)c2cn(Cc3cccc(F)c3)c3nc(C)ccc3c2=O)cc1	/	i	i	14µM*
COc1ccccc1Cc1c(C2CCCCC2)nc2ccc(Br)cn12	-2%	i	i	13µM*
CCn1c(=O)cc(OCC(=O)Nc2cc(OC)c(OC)c(OC)c2)c2ccccc21	/	i	i	14%
O=C(c1ccc(-c2cccc(C(F)(F)F)c2)o1)N1CCN(c2ccccc2O)CC1	9%	i	?	16µM*
COc1ccc(Cc2c(-c3ccco3)nc3ccc(Cl)cn23)c(C)c1	23%	i	i	22µM*
COc1ccc(CC(=O)Nc2nnc(C(C)(C)C)s2)cc1OC	3%	i	i	12%
O=C(NCc1ccc2c(c1)OCO2)c1ccc2c(c1)OCCO2	-23%	i	?	25µM*
Cc1ccccc1C(=O)Nc1ccccc1C(=O)OCc1cc(=O)n2ccsc2n1	/	i	i	-20%
CC1CCCCC1C(=O)N1CCC(Oc2cccnc2)CC1 (centres undefined)	/	i	/	/
CCCCC[C@H](O)/C=C/C1C(=O)C=C[C@H]1C/C=C\CCCC(=O)OC (some centres undefined)	13%	i	i	28µM*
C[C@@H]1CN([C@H](C)CO)C(=O)c2cccc(NC(=O)NC3CCCCC3)c2O[C@@H]1CN(C)C(=O)Nc1ccc(C(F)(F)F)cc1	-15%	32µM*	i	14%
FC(F)(F)c1ccccc1Cc1c(C2CCCCC2)nc2ccc(Br)cn12	-39%	i	i	?
CCOCC(=O)N1CCN(c2ccccc2OC)CC1	0%	i	i	24%
O=C1C=C(c2ccc(OC(F)(F)F)cc2)C[C@@H](c2ccc(F)cc2)C1	-7%	i	?	14µM*
CCCNC(=O)C1(C)CCCN(C(=O)C2(c3ccc(Cl)cc3)CCCC2)C1 (centres undefined)	6%	i	i	35µM*
CC(C)c1ccc(NC(=O)N2CCOCC2)cc1	-10%	i	i	6%
O=C(OCc1csc(-c2ccccc2)n1)c1ccc(O)cc1	-8%	i	i	10µM*
COc1ccc(NS(=O)(=O)c2cccc(C(=O)NNC(=O)c3ccc(=O)[nH]c3)c2)cc1	-1%	i	i	9%
COC(=O)c1ccc(-n2c(C)cc(C(=O)CSc3cccc[n+]3[O-])c2C)cc1	?	i	i	14µM*
COc1ccc(CCC(=O)NCCc2csc(-c3cccc(C)c3)n2)cc1	/	i	i	?
CCOc1ccc(CCNC(=O)Cn2nc(CC)n3c(cc4c(OC)cccc43)c2=O)cc1OCC	/	i	i	0%
COc1ccc(-n2c(SCC(=O)Nc3ccc(S(=O)(=O)Nc4nccs4)cc3)nnc2-c2ccccc2)cc1	/	10µM*	/	/
SMILES	aSyn yeast inh	FUS suppressor	Abeta rescue	TDP-43 yeast inh
Cc1ccc(O)c(NC(=O)CCS(=O)(=O)c2nc(-c3cccs3)cc(C(F)(F)F)n2)c1	/	i	i	11µM*
COc1cc(OC)cc(C(=O)NCCc2csc(-c3ccc(C(F)(F)F)cc3)n2)c1	/	i	i	18µM*
CCOC(=O)N1CCN(C(=O)C[C@@H]2C[C@@]3(C(=O)OCC)CCC=C3N(Cc3cccc4ccccc34)C2=O)CC1	17%	i	i	16µM*
Cc1ccc(C(=O)c2cn(CC(=O)NCc3ccccc3)c3nc(C)ccc3c2=O)cc1	/	i	i	5%
O=c1ccsn1Cc1ccccc1	0%	/	i	10µM*
COc1ccc(-c2nc3cc(C(C)C)ccc3o2)cc1NC(=O)COc1ccc(C)cc1C	/	i	i	23%
O=C(Cc1ccc(NC(=O)N2CCCCc3ccccc32)cc1)NCc1cccc(Br)c1	/	i	i	15%
Cc1ccc(Nc2nc(Nc3ccc(C)c(C)c3)nc(N3CCOCC3)n2)cc1C	/	i	i	16%
CC12CCC(O)CC1=CCC1C2CCC2(C)C1CCC21CCC(=O)O1 (centres undefined)	2%	/	i	30%
Cc1ccc(C(O)c2ncc(-c3ccccc3)[nH]2)c(C)c1 (centres undefined)	4%	i	i	23%
C[C@H](CO)N1C[C@H](C)[C@@H](CN(C)S(=O)(=O)c2cccs2)Oc2c(NC(=O)NC3CCCCC3)cccc2C1=O	-2%	14µM*	i	5%
CC(=O)c1c(N2CCOCC2)nc2ccc(Br)cc2c1-c1ccccc1	9%	i	i	14µM*
O=C(COC(=O)c1ccccc1O)NCC1COc2ccccc2O1 (centres undefined)	11%	/	i	16%
O=C(Cc1cccs1)Nc1ccc(S(=O)(=O)Nc2ncccn2)cc1	-14%	10µM*	i	-1%
COc1ccccc1NC(=O)OCCN1CCCC12CCC(c1ccccc1)CC2 (centres undefined)	/	i	/	/
Cc1cccc(NC(=S)NNC(=O)c2ccc3c(c2)OCO3)c1	-13%	/	i	3%
COc1ccc(Cl)cc1NC(=O)N1CCN(c2ccccc2OC)CC1	13%	?	i	11µM*
N/C(=N\OC(=O)CCC1CCCC1)c1ccc(Br)cc1	-50%	/	i	6.3µM*
CCCC(C)NC(=O)c1ccc(OCc2ccc(Cl)cc2)c(OC)c1 (centres undefined)	0%	i	i	22µM*
CCOC(=O)N1CCN(C(=O)C[C@H]2C[C@@]3(C(=O)OC)C(=C[C@H](C(C)C)O[C@@H]3C3CC3)N(CCc3ccc(OC)c(OC)c3)C2=O)CC1	/	i	/	/
COc1cccc(/C=C/C(=O)c2cccc([N+](=O)[O-])c2)c1OC	-1%	i	i	11µM*
O=C(NCCC(=O)N1CCN(S(=O)(=O)c2ccc(Cl)cc2)CC1)Nc1ccccc1	4%	i	i	1%
COc1ccc(C2=CC(=O)C[C@H](c3ccc(OC)c(OC)c3)C2)cn1	6%	i	i	?
CC(C)(C)S(=O)N1Cc2cc(C(=O)NCc3ccc(Oc4ccccc4)cc3)nc(-c3cccc(-c4cc5ccccc5o4)c3)c2[C@H]1CCO (some centres undefined)	-27%	?	i	28%
O=C(NCc1ccccc1Cl)c1cnc2n(c1=O)CCS2	-2%	i	i	?
COc1ccc(S(=O)(=O)N2CCC(C(=O)Nc3cc(Cl)ccc3N3CCOCC3)CC2)cc1OC	2%	i	i	-22%
O=C(NCc1ccc(Cl)cc1)c1cnc(N2CCOCC2)c2ccccc12	/	i	i	0%
Cc1ccc(/C(N)=N/OC(=O)c2ccco2)cc1	-18%	i	i	?
